Data on 94 compounds can be found in ChEMBL document CHEMBL3988442, “University of Dundee, Small-Polar-MMV Screening Library” (2021).

The structures appear in SMILES notation. Hit rate of the full screen: of about 48,000 compounds, about 13,000 (27%) showed an effect of 50% or more. Some of the results follow.

The experiment deals with Wolbachia pipientis. As to the kind of experiment: Anti-Wolbachia Cell-Based Screen. As to conditions: 5 µM. Format: functional. Set-up: scale not given: in the data most compounds retested in dose-response had high values.
In the case of `O=C(Cn1nc(-c2ccc(F)cc2)oc1=O)NCC1CCCO1` (centres undefined), the “Percent Effect” value is -3.643%. As to `CC1CCCCN1C(=O)c1nc2c(n1C(C)C)CCN(C)C2.O=C(O)C(F)(F)F` (centres undefined), the “Percent Effect” value is given as 0.8763%. On to `COCCC1COC2(CCN(C(C)=O)CC2)C1` (centres undefined), for which the “Percent Effect” value was found to be -6.336%. For the compound `COc1ccc(N2CCC(N(C)C(=O)C(C)SC)CC2)cc1` (centres undefined), the “Percent Effect” value is 1.657%. For `Cc1ccc(CN2CC[C@@H]3OCCN(S(C)(=O)=O)[C@H]3CC2)s1.O=C(O)C(F)(F)F`, the “Percent Effect” value is listed as 114.1%. On to `O=C(NCc1ccco1)[C@@]12CCO[C@@H]1CCN(c1ncccn1)C2.O=C(O)C(F)(F)F`, for which the “Percent Effect” value was -9.525%. With `CC(C)c1nn(C)c(N(C)C)c1CNC(C)c1ccccc1F` (centres undefined), the “Percent Effect” value worked out at 86.76%. On to `COc1cc2c(cc1OC)C(=O)C(Sc1nnnn1C)C2` (centres undefined), for which the “Percent Effect” value worked out at 95.35%.

For the compound `O=C(NCC1CC1)C12CC(CN1Cc1nccs1)C2`, the “Percent Effect” value was -8.528%. The same measure for `CCNC(c1cccnc1)c1ccc(F)c(C)c1` (centres undefined): 95.54%.

For `Cc1cnn(C2(C(=O)O)CCN(c3ccncc3F)CC2)c1`, the “Percent Effect” value came out at 13.66%. The same measure for `O=C(c1cscn1)N1CCC2(CC1)CCN(S(=O)(=O)c1ccccc1)C2`: -2.013%; for `COCCN(CC(F)F)c1cc(COC)nc2ncnn12`: 3.034%; for `O=C(C1CCCC1)N1CC2(CCN(C3COC3)CC2)Cc2ccccc21`: 95.07%. With `CC(C)N(C)[C@@H]1CCN(S(C)(=O)=O)[C@H]1Cc1ccccc1`, the “Percent Effect” value stood at 103.5%. Then `CC(C)c1ccc(O)c(C(=O)NCc2cc[nH]n2)c1`, with -15.09%; and `CS(=O)(=O)NC(=O)c1cnc2c(cnn2C2CCCC2)c1`, with -4.215%.

On to `CCc1noc(C2CCCCN2C(=O)c2nnc3ccccc3n2)n1` (centres undefined), for which the “Percent Effect” value is 13%. In the case of `O=C(O)C(F)(F)F.O=C1N(Cc2ccncc2)CCC12CCCN(c1ncc(F)cn1)C2` (centres undefined), the “Percent Effect” value is 97.96%. Take `O=C(O)C(F)(F)F.O=C(c1ccsc1)N1C[C@@H]2CCN(c3cccnc3)C[C@@H]2C1`: the “Percent Effect” value is -7.879%. In the case of `O=S(=O)(C1CC1)N1CCC2(COCc3cnc(-c4cccnc4)nc32)C1` (centres undefined), the “Percent Effect” value amounted to 112.6%. `CNc1ccc(C)cc1C(=O)N[C@H]1C[C@H]2CN(C)CCN2C1`: the “Percent Effect” value is recorded as 9.233%. For `COc1ccc(Cl)cc1C(=O)N1CCCC(n2nc(C)nc2C)C1` (centres undefined), the “Percent Effect” value is -10.83%. With `CN(C)c1ncccc1CNS(=O)(=O)c1cc(F)ccc1F`, the “Percent Effect” value is on record as 114.6%.

For the compound `O=C(Cc1cccc(F)c1)N1CCc2ncnc(N3CCCC3)c2CC1`, the “Percent Effect” value turned out to be -1.475%. In the case of `COCCO[C@H]1CCN(C(=O)c2ccsc2)[C@H]1Cc1ccncc1`, the “Percent Effect” value is recorded as -3.115%. In the case of `Cc1ccc(C(=O)N2C[C@@H](NS(C)(=O)=O)[C@H](C(C)C)C2)cc1O`, the “Percent Effect” value is on record as 5.531%. Then `CS(=O)(=O)N(Cc1ccon1)c1ccc(F)cc1`, with -1.74%; and `Cc1nc(CN2CCCC2Cn2ccnc2C(C)C)nc2ccccc12` (centres undefined), with 0.1374%. As to `COCCN(Cc1ccccn1)C(=O)Nc1cccnc1N1CCCC1`, the “Percent Effect” value is given as -3.62%. On to `O=C(Cn1nnn(-c2cccs2)c1=O)NCC1CCOC1` (centres undefined), for which the “Percent Effect” value was 8.767%.

As to `COc1ccccc1N1CCC(CNS(=O)(=O)c2cccc(C#N)c2)C1` (centres undefined), the “Percent Effect” value worked out at 87.58%. `CC(C)n1cc(CN2CCCN(C(=O)C3(C)CCOCC3)CC2)cn1`: the “Percent Effect” value is listed as -0.3166%. With `CCN1CCC(CNC(=O)c2cc(Cl)c[nH]2)CC1`, the “Percent Effect” value is listed as 93.05%. For the compound `Cc1nc2cc(C(=O)N(CCN(C)C)CCN(C)C)ccc2n1C`, the “Percent Effect” value is given as -1.95%. For `Cc1ccc(-c2ccc(=O)n(CC(=O)Nc3nccs3)n2)cc1`, the “Percent Effect” value is 124.1%. In the case of `CN(C)C(=O)COC[C@@]12CCC[C@@H]1CN(C1CCCC1)C2.O=C(O)C(F)(F)F`, the “Percent Effect” value worked out at -10.47%. In the case of `CCN1CC(C(=O)NCc2ccccc2-n2cccn2)CC1=O` (centres undefined), the “Percent Effect” value is reported as 3.983%. Then `CCCc1nnc(NC2CCN(Cc3ccc(F)c(F)c3)CC2)o1`, with -13.59%; and `CN(C)Cc1cnc(C2CCN(C(=O)c3cccc(Cl)c3)C2)[nH]1` (centres undefined), with 128.9%. As to `CCN(CC)c1ncc2c(c1C(=O)O)CCN(C1CCOC1)C2.O=C(O)C(F)(F)F` (centres undefined), the “Percent Effect” value is given as 12.85%.

For `Cn1cc(C(=O)N[C@@H]2CN(Cc3ccoc3)[C@@H]3CCCO[C@@H]32)cn1`, the “Percent Effect” value is given as 112.9%. Take `O=C(NCCc1nnc2n1CCCCC2)N1CCC2(CCOC2)C1` (centres undefined): the “Percent Effect” value was 10.36%. Consider `CCOc1ccc2cc(C(=O)N3CCn4c(CC)nnc4C3)[nH]c2c1`, for which the “Percent Effect” value is reported as 104.5%.

Consider `CCOCC(O)CN1CCN(C(=O)c2ccnc(N(C)C)c2)CC1` (centres undefined), for which the “Percent Effect” value is -11.71%. Consider `Cc1cccc(C(C(=O)N(C)Cc2ccon2)N(C)C)c1` (centres undefined), for which the “Percent Effect” value was determined as 3.369%. In the case of `Cc1cc(CN(C)Cc2cnc3c(c2)c(C)nn3C)no1`, the “Percent Effect” value was found to be -2.389%. On to `Cc1cc(C)n(CCC(=O)OCC(=O)N2CCc3sccc3C2)n1`, for which the “Percent Effect” value is reported as 1.296%. With `O=C1C(NCc2nnc3n2CCCC3)CCN1c1ccccc1` (centres undefined), the “Percent Effect” value was 4.078%. As for `CNS(=O)(=O)c1cccc(CNc2ccc(C#N)cn2)c1`, the “Percent Effect” value was determined as 2.285%. Take `CCC(Nc1ccc(Oc2ccc(C#N)cc2OC)cc1)C(N)=O` (centres undefined): the “Percent Effect” value was -15.11%. As to `c1ncn(CC2CN(CC3CCCCC3)CCO2)n1` (centres undefined), the “Percent Effect” value stood at 107.8%. With `O=C(NCc1csc(Cc2ccccc2)n1)C1NCCc2[nH]cnc21` (centres undefined), the “Percent Effect” value is reported as -10.41%. `CCc1nsc(N2CCC3(CC2)OCCO3)n1`: the “Percent Effect” value is listed as -6.104%. With `O=C(c1cccc(Cl)c1F)N1CCOC2(CNCCOC2)C1` (centres undefined), the “Percent Effect” value amounted to -25.29%. Take `CCN1C(=O)C2(CCOCC2)c2cc(NC(=O)c3cnoc3C)ccc21`: the “Percent Effect” value is listed as -1.334%. Then `CCN1CCC(NC(=O)CN2CCc3c(nc(C4CC4)n3C)C2)CC1`, with -1.72%. For `O=C1Nc2ccccc2/C1=C1\CCCCCN1`, the “Percent Effect” value was 122.1%. `O=C(NCc1ccncc1)c1nc2c(o1)CN(C(=O)c1cccnc1)C2.O=C(O)C(F)(F)F.O=C(O)C(F)(F)F`: the “Percent Effect” value is listed as 0.8995%.

For `Cc1ccccc1N1CCN(C(=O)c2cnc(N(C)C)nc2C)C(C)C1` (centres undefined), the “Percent Effect” value was 26.11%. Turning to `CN(C)Cc1cc(=O)n2c(n1)CN(C(=O)c1ccc[nH]1)CCC2.O=C(O)C(F)(F)F`, the “Percent Effect” value came out at 95.26%. Consider `Cc1cnn(C2CCCN(C(=O)c3c(C)oc(C)c3C)C2)c1` (centres undefined), for which the “Percent Effect” value worked out at 2.216%.

Consider `Cc1nccc(N[C@H]2CN(CCC(=O)NC3CCCC3)C[C@@H]2C2CC2)n1`, for which the “Percent Effect” value is -19.22%. `CN1C(=O)c2ccc(C(=O)N(Cc3cnn(C)c3)C3CC3)cc2C1=O`: the “Percent Effect” value is 106.1%. Regarding `O=C(Nc1ccc(CCN2CCSCC2)cc1)NC1CC1`, the “Percent Effect” value was -3.133%.

In the case of `CC(=O)Nc1nc(CN2CCOC(Cn3cccn3)C2)cs1` (centres undefined), the “Percent Effect” value was 107.9%. Take `Cc1cc(C(=O)N2CCNC(=O)C2)c(C)n1Cc1ccccn1`: the “Percent Effect” value was -1.908%. Consider `CNC(=O)CNC(=O)Nc1ccc(Br)c(F)c1`, for which the “Percent Effect” value was -1.14%.

Take `CC(C)C(O)C1(CNC(=O)Nc2ccc(CN3CCOC3=O)cc2)CC1` (centres undefined): the “Percent Effect” value amounted to -15.4%.

Regarding `CCCc1cc(=O)[nH]c2nnc(SCC(N)=O)n12`, the “Percent Effect” value was 23.5%.

Take `CCOC(=O)N1CCN(c2nc(CCN)nc3sc(C)c(C)c23)CC1`: the “Percent Effect” value was determined as -2.539%. Regarding `Cc1nc(CN2CCN(C(=O)c3sccc3C3CC3)CC2)cs1`, the “Percent Effect” value was found to be -3.645%.

Turning to `CN1CCc2cc(C(CNS(=O)(=O)c3cccs3)N3CCCC3)ccc21` (centres undefined), the “Percent Effect” value turned out to be -7.457%. Then `CC(C)(C)CCN1CCN(c2snc(Cl)c2C#N)CC1`, with -4.564%. As for `CCOc1cccc(COC(=O)c2ccc(Cl)cn2)n1`, the “Percent Effect” value is on record as -10.12%. Then `CC(=O)N1Cc2ccccc2C[C@H]1C(=O)Nc1ccccn1`, with -1.208%. Turning to `COCC[C@]1(O)CCN(C(=O)CCc2cnn(C)c2)C[C@H]1C`, the “Percent Effect” value is 4.52%. For the compound `CNc1cc2c(nn1)CCN(C(=O)c1ccc3c(c1)OCO3)C2`, the “Percent Effect” value is recorded as 105.8%. Turning to `Cc1cc(C)c(CNC(=O)NCCNc2ncccn2)c(=O)[nH]1`, the “Percent Effect” value was -4.444%. For the compound `CCN(Cc1nccn1C)C(=O)c1ccc(NCc2ccc(C)o2)nc1`, the “Percent Effect” value is recorded as 12.06%. In the case of `CNC(=O)CS(=O)(=O)C1CCN(S(=O)(=O)c2cccc(Cl)c2C)CC1`, the “Percent Effect” value was -17.28%. On to `CCN1CC[C@@]2(C(=O)N(C)C)CCN(C(=O)Cc3ccccc3)CC[C@@H]12.O=C(O)C(F)(F)F`, for which the “Percent Effect” value worked out at 0.7047%. As to `COc1cccc(C(=O)NCC(O)c2cccs2)c1` (centres undefined), the “Percent Effect” value was -0.6339%. Take `Cc1nc(C)n(CC2CN(Cc3ccncc3)Cc3nccn3C2)n1.O=C(O)C(F)(F)F.O=C(O)C(F)(F)F` (centres undefined): the “Percent Effect” value is reported as -4.303%. For `O=C(CNc1cc2c(cc1Cl)OCCCO2)NCc1ccc(F)cc1`, the “Percent Effect” value was 5.92%. The same measure for `CCN(CC(=O)NC)C(=O)Cc1nc(-c2ccco2)oc1C`: -1.768%. As for `CCn1ncnc1CN1CCC(CNC(=O)c2cccnc2O)C1` (centres undefined), the “Percent Effect” value turned out to be 102.6%. Regarding `CCN(CCOc1ccc(F)cc1)C(=O)c1ccncc1Cl`, the “Percent Effect” value is reported as 2.739%. Take `CC1=N[C@@]2(CC[C@@H]3CN(Cc4ccccc4C)C[C@@H]32)C(=O)N1CC1CC1.O=C(O)C(F)(F)F`: the “Percent Effect” value came to 101.1%.

`COc1ccc(C(C)NCc2c[nH]nc2C)cc1Br.Cl` (centres undefined): the “Percent Effect” value was 2.435%. Then `Cc1ccc(Cl)cc1-n1nnnc1C1(N2CCCC2)CCCC1`, with -26.05%. With `COc1ccc(-n2ncc(C(C)NCc3cnc(SC)nc3)c2C)cc1` (centres undefined), the “Percent Effect” value is given as 30.41%. `c1cnnc(N2CCCC2CNc2ncnc3ccccc23)c1` (centres undefined): the “Percent Effect” value was 0.08494%. On to `CN(C)c1cccc(C(=O)N2CCCC2c2ncc3c(n2)CCNC3)c1.Cl` (centres undefined), for which the “Percent Effect” value is given as 118.3%.
